Unmarked numbers belong to inactive results. For some of these results: Measured potencies and affinities stand elsewhere. Active and inactive are the calls of the source. Unless noted, no rule for the calls is given here.
How the values were obtained:
[1] = antimalarial activity against Dd2 strain (AID 2302;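 active = growth inhibition above 50% at the single 2 µM test dose, taken to imply half-maximal potency below 2 µM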;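 also: 0% = DMSO untreated growth and 100% = chloroquine plus artemisinin killed control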); settings: P. falciparum Dd2 in RBCs, LDH growth readout, 72 h; at 2 µM; active compounds read high
[2] = human hepatoma cell viability loss – ATP luminescence, cytotoxicity control for P. falciparum antimalarial project, primary screen (AID 2303;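 active = inhibition above 50%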;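 also: 0% = DMSO wells and 100% = digitonin-killed cells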); settings: HepG2 viability, 24-48 h, at 10 µM, active compounds read high
[3] = target: L-lactate dehydrogenase (Plasmodium falciparum (isolate CDC / Honduras)) (UniProt Q27743); experiment: PfLDH activity inhibition – cell lysate, 3D7 strain, counter-screen for P. falciparum growth inhibition project (AID 2304);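 also: 0% = vehicle and 100% = reference inhibitor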; settings: P. falciparum 3D7 crude extract, LDH APAD/NBT absorbance; at 2 µM; active compounds read high
Sequence of L-lactate dehydrogenase (Plasmodium falciparum (isolate CDC / Honduras)) (Q27743 whole entry, looked up): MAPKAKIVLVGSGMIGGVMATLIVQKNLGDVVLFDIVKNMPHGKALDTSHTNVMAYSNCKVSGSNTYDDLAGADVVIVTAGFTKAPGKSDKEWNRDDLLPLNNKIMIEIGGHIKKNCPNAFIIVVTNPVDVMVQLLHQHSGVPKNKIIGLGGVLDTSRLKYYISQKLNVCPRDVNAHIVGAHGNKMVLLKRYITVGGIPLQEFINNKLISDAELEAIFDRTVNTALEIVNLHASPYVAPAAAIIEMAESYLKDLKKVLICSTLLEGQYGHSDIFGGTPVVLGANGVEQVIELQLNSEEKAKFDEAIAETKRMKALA

[4] = inhibition of 3D7 malaria parasite growth – strain 3D7 (AID 2306);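 also: 0% = DMSO wells and 100% = chloroquine plus artemisinin control wells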; settings: P. falciparum 3D7 erythrocytic growth, LDH absorbance, 72 h; at 2 µM; active compounds read high
[5] = target: Calcium-dependent protein kinase 1 (Plasmodium falciparum (isolate 3D7)) (UniProt P62344); experiment: PfCDPK1 kinase inhibitors, biochemical, TCAMS library (AID 1159585; cut-off not given, nearly all actives have IC50 up to about 0.98 µM;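 also: inhibitors leave more ATP so luminescence rises with inhibition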); settings: recombinant PfCDPK1, Kinase-Glo ATP depletion luminescence
Sequence of Calcium-dependent protein kinase 1 (Plasmodium falciparum (isolate 3D7)) (P62344 whole entry, looked up): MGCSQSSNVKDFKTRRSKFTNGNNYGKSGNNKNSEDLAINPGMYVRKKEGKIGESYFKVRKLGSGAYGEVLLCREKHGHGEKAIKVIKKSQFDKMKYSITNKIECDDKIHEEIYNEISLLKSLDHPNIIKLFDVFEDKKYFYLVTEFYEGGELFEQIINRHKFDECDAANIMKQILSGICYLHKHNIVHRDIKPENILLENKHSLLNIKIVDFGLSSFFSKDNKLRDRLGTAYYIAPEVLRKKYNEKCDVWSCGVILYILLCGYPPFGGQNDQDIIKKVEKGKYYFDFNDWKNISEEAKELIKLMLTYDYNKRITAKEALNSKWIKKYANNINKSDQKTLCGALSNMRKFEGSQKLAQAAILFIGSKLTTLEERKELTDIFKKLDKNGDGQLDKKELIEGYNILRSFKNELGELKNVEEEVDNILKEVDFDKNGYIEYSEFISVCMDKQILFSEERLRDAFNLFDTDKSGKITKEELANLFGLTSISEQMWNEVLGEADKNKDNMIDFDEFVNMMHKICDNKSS

[6] = target: Plasmodium falciparum protein kinase 6 (PK6, PF3D7_1337100) (UniProt Q8IDW1); experiment: PfPK6 kinase inhibitors, biochemical, TCAMS library (AID 1159586); settings: recombinant PfPK6, Kinase-Glo ATP depletion luminescence
Sequence of Plasmodium falciparum protein kinase 6 (PK6, PF3D7_1337100) (Q8IDW1 1-305): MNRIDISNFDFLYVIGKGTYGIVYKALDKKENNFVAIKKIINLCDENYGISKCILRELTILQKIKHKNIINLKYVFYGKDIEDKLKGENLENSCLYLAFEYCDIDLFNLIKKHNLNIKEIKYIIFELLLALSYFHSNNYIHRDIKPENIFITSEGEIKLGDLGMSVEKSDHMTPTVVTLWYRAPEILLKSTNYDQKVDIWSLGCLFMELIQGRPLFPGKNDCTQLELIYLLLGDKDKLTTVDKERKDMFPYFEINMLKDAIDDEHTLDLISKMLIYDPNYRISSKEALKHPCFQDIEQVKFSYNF

[7] = target: Protein kinase 7 (PK7), Plasmodium falciparum 3D7 (PF3D7_0213400) (UniProt Q7YTF7); experiment: inhibition of Plasmodium PK7 catalytic activity – biochemical, TCAMS antimalarial set, Kinase-Glo luminescence (AID 1159587); settings: recombinant PfPK7, Kinase-Glo ATP depletion luminescence
Sequence of Protein kinase 7 (PK7), Plasmodium falciparum 3D7 (PF3D7_0213400) (Q7YTF7 1-343): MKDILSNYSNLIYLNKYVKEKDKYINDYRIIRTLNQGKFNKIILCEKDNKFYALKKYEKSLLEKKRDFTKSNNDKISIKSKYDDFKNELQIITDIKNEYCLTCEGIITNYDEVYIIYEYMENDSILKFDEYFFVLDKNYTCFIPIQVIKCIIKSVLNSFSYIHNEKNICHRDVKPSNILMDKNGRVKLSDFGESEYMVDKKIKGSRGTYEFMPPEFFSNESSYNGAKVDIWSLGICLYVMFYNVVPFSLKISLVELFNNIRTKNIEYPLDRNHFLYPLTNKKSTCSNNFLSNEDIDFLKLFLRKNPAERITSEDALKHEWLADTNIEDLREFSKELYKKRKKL

[8] = target: Calcium-dependent protein kinase 4 (Plasmodium falciparum (isolate 3D7)) (UniProt Q8IBS5); experiment: PfCDPK4 kinase inhibitors, biochemical, TCAMS library (AID 1159588; cut-off not given, nearly all actives have IC50 up to about 0.91 µM); settings: recombinant PfCDPK4, Kinase-Glo ATP depletion luminescence
Sequence of Calcium-dependent protein kinase 4 (Plasmodium falciparum (isolate 3D7)) (Q8IBS5 whole entry, looked up): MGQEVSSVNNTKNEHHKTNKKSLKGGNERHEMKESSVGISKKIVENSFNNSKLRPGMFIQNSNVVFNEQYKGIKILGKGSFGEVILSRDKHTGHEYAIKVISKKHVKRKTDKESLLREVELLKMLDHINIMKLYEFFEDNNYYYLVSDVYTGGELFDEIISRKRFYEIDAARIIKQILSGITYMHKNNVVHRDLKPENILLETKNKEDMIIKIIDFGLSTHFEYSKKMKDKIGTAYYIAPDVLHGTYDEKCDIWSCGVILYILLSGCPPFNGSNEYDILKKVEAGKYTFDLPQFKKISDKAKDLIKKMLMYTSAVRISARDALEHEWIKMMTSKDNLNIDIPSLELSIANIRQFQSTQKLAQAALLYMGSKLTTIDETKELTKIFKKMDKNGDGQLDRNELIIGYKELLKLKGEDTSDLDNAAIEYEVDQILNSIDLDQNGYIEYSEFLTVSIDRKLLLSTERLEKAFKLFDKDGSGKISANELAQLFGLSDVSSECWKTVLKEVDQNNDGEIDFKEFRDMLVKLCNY

Structure (SMILES) | growth inhibition [1] | inhibition [2] | inhibition [3] | growth inhibition [4] | outcome [5] | outcome [6] | outcome [7] | outcome [8]
Cn1cncc1C(=O)Nc1cccc(-c2cccc(-c3nc4ccccc4[nH]3)c2)c1 | 35% | 9% | 3% | 102% (active) | inactive | inactive | inactive | inactive
COc1cc(C(=O)Nc2cccc(-c3cn4ccc(C)cc4n3)c2)cc(OC)c1OC | 83% (active) | -1% | 1% | 97% (active) | inactive | inactive | inactive | inactive
COc1ccc(CNc2nc(Nc3cccc(C#N)c3)nc(Nc3cccc(C#N)c3)n2)cc1Cl | 83% (active) | -4% | 4% | 101% (active) | inactive | inactive | inactive | inactive
Nc1nc(N)c2c(ccc3c2ccn3Cc2ccc(F)cc2)n1 | 96% (active) | 66% (active) | 1% | 97% (active) | inactive | inactive | inactive | inactive
CCN1CCN(C(=O)NC(C(=O)N(C)Cc2ccc(-c3ccc(C(F)(F)F)cc3)cc2)c2cccs2)C(=O)C1=O (stereo not given) | 95% (active) | -5% | -1% | 99% (active) | inactive | inactive | inactive | inactive
NCCCCNc1cc(-c2ccnc(Nc3cccc(Cl)c3)n2)ccn1 | 91% (active) | 46% | 1% | 94% (active) | inactive | inactive | inactive | inactive
COc1c(I)cc(Cc2cnc(N)nc2N)cc1I | 0% | 5% | -8% | 91% (active) | inactive | inactive | inactive | inactive
C[C@H](Cc1ccc(OCCCOc2ccc(C[C@@H](C)NC[C@H](O)c3cccc(Cl)c3)cc2)cc1)NC[C@H](O)c1cccc(Cl)c1 | 92% (active) | 99% (active) | 0% | 99% (active) | inactive | inactive | inactive | inactive
COc1ccccc1C1CCN(C2CCC(NC(=O)/C=C/c3cccc(C(F)(F)F)c3)CC2)CC1 (stereo not given) | 34% | 38% | -3% | 99% (active) | inactive | inactive | inactive | inactive
COC(=O)c1cccc(CNCc2ccc(-c3ccc(-c4nc5ccccc5[nH]4)s3)cc2)c1 | 79% (active) | 20% | 4% | 100% (active) | inactive | inactive | inactive | inactive
O=C(NCCN1CCCCC1)c1ccc(CNC(=O)c2ccc(O)c(-c3ccc(Cl)c(Cl)c3)c2)cc1 | 68% (active) | 3% | -8% | 93% (active) | inactive | inactive | inactive | inactive
CCc1cn2c3c(cc(C(=O)N[C@@H](Cc4ccccc4)[C@H](O)CNC4CCCCC4)cc13)N(CC)S(=O)(=O)CC2 | 98% (active) | 8% | -5% | 98% (active) | inactive | inactive | inactive | inactive
O=C(Nc1cccc(-c2ccc(-c3nc4ccccc4[nH]3)cc2)c1)Nc1ccc2c(c1)OCO2 | 8% | 20% | -1% | 90% (active) | inactive | inactive | inactive | inactive
COc1ccc(-c2nc(NC(=O)CSc3ccc([N+](=O)[O-])cc3)sc2C)cc1 | 100% (active) | -6% | -1% | 101% (active) | inactive | inactive | inactive | inactive
COc1cc(F)c2ncc(F)c([C@@H](O)CN3CCC(NCc4cc5c(cn4)OCCO5)CC3)c2c1 | 88% (active) | 1% | -1% | 101% (active) | inactive | inactive | inactive | inactive
COC(=O)c1cc(/C(C)=N/Nc2nc3ccccc3[nH]2)ccc1O | 75% (active) | 9% | -1% | 101% (active) | inactive | inactive | inactive | inactive
O=C(Nc1ccc(C(=O)N2CCN(CCN3CCN(c4cccc(C(F)(F)F)c4)CC3)CC2)cc1)c1cc(Cl)cc(Cl)c1 | 19% | 23% | 3% | 100% (active) | inactive | inactive | inactive | inactive
COc1ccc(CN2CCC(NCc3cccc([N+](=O)[O-])c3)CC2)cc1 | 3% | 6% | 2% | 92% (active) | inactive | inactive | inactive | inactive
O=c1cc(-c2cccc(C(F)(F)F)c2)nc(Nc2ccc(Cl)c(Cl)c2)[nH]1 | 97% (active) | 57% (active) | -2% | 97% (active) | inactive | inactive | inactive | inactive
O=C(Nc1ccc2c(c1)CCN(C1CCC1)CC2)c1cn(-c2ccccc2)nc1-c1ccccc1 | 10% | 38% | 3% | 103% (active) | inactive | inactive | inactive | inactive

From PubChem BioAssay
